In PubChem BioAssay (NCATS):
Records with an inconclusive call do not appear. Some of the results follow. Calls of active or inactive are those of the source. The call rests on the fitted dose curve; in most records, active means well fitted curve in the direction sought with a large enough effect; inconclusive means small, poorly fitted or top-dose-only effect, or another doubt; inactive means no such curve, though single readings can be large; an effect the other way counts as inactive or inconclusive.

Columns and labels:
[1] = biological target: Rap guanine nucleotide exchange factor 3 (Homo sapiens) (UniProt O95398); assay: Confirmatory qHTS for antagonist of cAMP-regulated guanine nucleotide exchange factor 3 (EPAC1) (AID 1645880); details: EPAC1 Rap1B-BODIPY-GDP exchange, fluorescence; activity, negative = inhibition: at 115 µM (top of the series); further: nearly all actives have a fitted effect of over 55% in size; further: potency means the concentration at half of the fitted maximal effect;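 on activity, negative = inhibition: plate controls were DMSO only for no effect and full effect of the ATA control for full effect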
How it was run: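 Released BODIPY-GDP fluoresces less than Rap1-bound BODIPY-GDP; the signal is followed at 480/540 nm at 5-min intervals over 30 min, after 5 min at room temperature. Reactions contain 100 nM EPAC1, 250 nM RAP1B-BODIPY-GDP and 50 uM GDP; results are normalized to ATA and DMSO.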

[2] = biological target: Rap guanine nucleotide exchange factor 3 (Homo sapiens) (UniProt O95398); assay: Confirmatory qHTS for agonist of cAMP-regulated guanine nucleotide exchange factor 3 (EPAC1) (AID 1645881);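 further: EPAC1 catalysed release of BODIPY-GDP from Rap1B seen as fluorescence loss; 100% = effect of cAMP agonist control; nearly all actives have a fitted effect of over 75% in size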
[3] = biological target: Rap guanine nucleotide exchange factor 4 (Homo sapiens) (UniProt Q8WZA2); assay: Confirmatory qHTS for agonist of cAMP-regulated guanine nucleotide exchange factor 4 (EPAC2) (AID 1645884);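 further: nucleotide exchange releases bodipy-GDP from Rap1 and this lowers its fluorescence; on the % scale 0 is the no-effect control and ±100 the full control effect; nearly all actives have a fitted effect of over 65% in size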
[4] = biological target: Rap guanine nucleotide exchange factor 3 (Homo sapiens) (UniProt O95398); assay: Counterscreen qHTS for antagonist of cAMP-regulated guanine nucleotide exchange factor 3 (EPAC1) (AID 1645888); further: potency means the concentration at half of the fitted maximal effect; on activity change, negative = inhibition: % of control where 0% means no effect
How it was run: (§1)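 Measured: fluorescence of BODIPY-GDP bound to Rap1B, which falls as exchange proceeds. Conditions include 50 uM competing GDP, 5 and 30 min reads, and a later cAMP challenge for antagonist detection.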

[5] = biological target: Rap guanine nucleotide exchange factor 3 (Homo sapiens) (UniProt O95398); assay: Counterscreen qHTS for agonist of cAMP-regulated guanine nucleotide exchange factor 3 (EPAC1) (AID 1645889); further: % of control where 0% means no effect; nearly all actives have a fitted effect of over 40% in size
How it was run: as §1

[6] = biological target: Phosphoglycerate kinase, glycosomal (Trypanosoma brucei brucei) (UniProt P07378); assay: qHTS for inhibitors of Phosphogylcerate Kinase: Hit Validation Screen (AID 686980); details: TbPGK coupled GAPDH assay, Kinase-Glo luminescence; further: potency means the concentration at half of the fitted maximal effect; nearly all actives have a fitted effect of over 65% in size
How it was run: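 Recombinant glycosomal PGK reaction used 1,3-bisphosphoglycerate generated in-well by GAPDH (100nM final) in 100mM TEA pH 7.6, 5mM MgCl2, 0.01% Tween-20. After 60 minutes at room temperature, ATP was read by Kinase-Glo Plus luminescence end-point.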

[7] = biological target: DNA polymerase iota (Homo sapiens) (UniProt Q9UNA4); assay: qHTS for Inhibitors of Polymerase Iota: Confirmatory Assay for Cherry-picked Compounds (AID 720496); details: Pol iota primer extension, TAMRA/BHQ fluorescence; further: potency means the concentration at half of the fitted maximal effect
How it was run: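 Using TAMRA dequenching as read-out, activity of 10 nM human Pol iota on 50 nM (final) primer/reporter/template substrate was tracked from 0 to 10 min, following a 15 min room-temperature compound preincubation.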

[8] = biological target: Bifunctional 3'-5' exonuclease/ATP-dependent helicase WRN (Homo sapiens) (UniProt Q14191); assay: qHTS for Inhibitors of WRN Helicase: Confirmatory Assay for Cherry-picked Compounds. (AID 720497); details: WRN helicase DNA unwinding, fluorescence kinetic; further: potency means the concentration at half of the fitted maximal effect; nearly all actives have a fitted effect of over 65% in size
How it was run: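 Kinetic fluorescence helicase read-out (525 nm excitation, 598 nm emission) on a forked duplex substrate at 100 nM with 2 mM ATP. Enzyme: 20 nM WRN, exposed to compound for 15 min at room temperature. Responses normalized to buffer-only and positive-control wells.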

[9] = biological target: DNA polymerase kappa (Homo sapiens) (UniProt Q9UBT6); assay: qHTS for Inhibitors of Polymerase Kappa: Confirmatory Assay for Cherry-picked Compounds (AID 720501); details: purified Pol-kappa, fluorescent strand-displacement substrate; further: potency means the concentration at half of the fitted maximal effect
How it was run: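 Human Pol-kappa, dispensed at 10 nM, was preincubated with compounds for 15 min at room temperature. Reactions were started with primer/template substrate (50 nM final) carrying a TAMRA reporter strand and BHQ-2-quenched template, and fluorescence (ex 525/em 598 nm) was read at 0 and 10 min.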

[10] = biological target: RecQ-like DNA helicase BLM (Homo sapiens) (UniProt P54132); assay: qHTS for Inhibitors of WRN Helicase: BLM Helicase Counterscreen for WRN Inhibitors (AID 720503); details: Recombinant BLM helicase DNA unwinding, red fluorescence; further: potency means the concentration at half of the fitted maximal effect; nearly all actives have a fitted effect of over 60% in size
How it was run: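 Steps: compounds added to 1 nM BLM in pH 8.0 Tris buffer with 2 mM MgCl2; 15 min room-temperature incubation; substrates added (100 nM DNA, 2 mM ATP final); discontinuous kinetic fluorescence measurement, reads spaced 15 min.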

[11] = qHTS for Inhibitors of the vitamin D receptor (VDR): Hit Validation using a Texas Red Assay (AID 602201); further: potency means the concentration at half of the fitted maximal effect
How it was run: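 Fluorescence polarization (Ex 595/Em 615 nm) of Texas Red (7 nM) with 1.5 uM VDR-LBD and LG19078 (final concentrations). Compounds were incubated for 2 hours at room temperature.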

[12] = biological target: Tumor susceptibility gene 101 protein (Homo sapiens) (UniProt Q99816); assay: qHTS Assay for Iinhibitors of HIV-1 Budding by Blocking the Interaction of PTAP/TSG101: Hit Validation (AID 651600); further: potency means the concentration at half of the fitted maximal effect; nearly all actives have a fitted effect of over 70% in size
How it was run: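 FITC-PTAP peptide (50 nM final) binding to Tsg101 binding domain (10 uM final) was measured by polarization after 20 min at r.t. with compounds, in 10 mM HEPES pH 7.5 buffer with 0.15 M NaCl and 0.01% Tween 20.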

[13] = biological target: Cytochrome P450 3A4 (Homo sapiens) (UniProt P08684); assay: qHTS Assay for Inhibitors and Substrates of Cytochrome P450 3A4 (AID 884); further: potency means the concentration at half of the fitted maximal effect; nearly all actives have a fitted effect of over 50% in size
How it was run: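 Luminescent readout of luciferin produced by CYP3A4 (20 nM) dealkylation of Luciferin-PPXE, 25 uM (its KM). NADPH-driven reaction ran 60 min at RT after 10 min compound preincubation; data scaled to 57 uM ketoconazole as 100% inhibition.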

[14] = biological target: Cytochrome P450 3A4 (Homo sapiens) (UniProt P08684); assay: qHTS Assay for Activators of Cytochrome P450 3A4 (AID 885); further: nearly all actives have a fitted effect of over 65% in size
How it was run: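 Using 20nM recombinant human CYP3A4 in potassium phosphate (200mM), substrate Luciferin-PPXE at 25uM, luminescent luciferin detection followed a 60-min RT NADPH reaction; data scaled to 57 uM ketoconazole.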

Sequence of Rap guanine nucleotide exchange factor 3 (Homo sapiens) (O95398 whole entry, looked up): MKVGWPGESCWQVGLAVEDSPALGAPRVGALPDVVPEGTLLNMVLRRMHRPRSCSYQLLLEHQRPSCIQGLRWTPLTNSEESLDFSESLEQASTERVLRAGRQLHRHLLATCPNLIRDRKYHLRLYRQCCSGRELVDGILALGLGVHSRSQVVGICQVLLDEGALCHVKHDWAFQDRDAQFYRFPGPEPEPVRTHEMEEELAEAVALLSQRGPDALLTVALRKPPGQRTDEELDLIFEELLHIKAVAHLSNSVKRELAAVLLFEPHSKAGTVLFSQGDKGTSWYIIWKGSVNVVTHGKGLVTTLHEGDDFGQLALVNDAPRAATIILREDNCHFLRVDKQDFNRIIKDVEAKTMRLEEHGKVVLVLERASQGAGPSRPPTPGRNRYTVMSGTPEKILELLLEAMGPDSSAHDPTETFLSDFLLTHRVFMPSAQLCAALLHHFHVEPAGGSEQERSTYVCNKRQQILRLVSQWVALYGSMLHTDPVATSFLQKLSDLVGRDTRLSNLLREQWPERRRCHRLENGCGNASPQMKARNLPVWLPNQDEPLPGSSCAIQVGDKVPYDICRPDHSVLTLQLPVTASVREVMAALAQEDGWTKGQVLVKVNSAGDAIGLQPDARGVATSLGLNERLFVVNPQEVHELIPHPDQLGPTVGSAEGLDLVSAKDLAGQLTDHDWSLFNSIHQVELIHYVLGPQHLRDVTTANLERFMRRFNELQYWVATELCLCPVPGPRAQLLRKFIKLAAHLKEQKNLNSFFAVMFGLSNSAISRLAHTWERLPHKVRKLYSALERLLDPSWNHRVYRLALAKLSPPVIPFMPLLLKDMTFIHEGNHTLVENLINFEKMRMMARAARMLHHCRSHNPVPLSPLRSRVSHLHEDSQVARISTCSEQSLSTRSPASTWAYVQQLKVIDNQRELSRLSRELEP
Sequence of Rap guanine nucleotide exchange factor 4 (Homo sapiens) (Q8WZA2 whole entry, looked up): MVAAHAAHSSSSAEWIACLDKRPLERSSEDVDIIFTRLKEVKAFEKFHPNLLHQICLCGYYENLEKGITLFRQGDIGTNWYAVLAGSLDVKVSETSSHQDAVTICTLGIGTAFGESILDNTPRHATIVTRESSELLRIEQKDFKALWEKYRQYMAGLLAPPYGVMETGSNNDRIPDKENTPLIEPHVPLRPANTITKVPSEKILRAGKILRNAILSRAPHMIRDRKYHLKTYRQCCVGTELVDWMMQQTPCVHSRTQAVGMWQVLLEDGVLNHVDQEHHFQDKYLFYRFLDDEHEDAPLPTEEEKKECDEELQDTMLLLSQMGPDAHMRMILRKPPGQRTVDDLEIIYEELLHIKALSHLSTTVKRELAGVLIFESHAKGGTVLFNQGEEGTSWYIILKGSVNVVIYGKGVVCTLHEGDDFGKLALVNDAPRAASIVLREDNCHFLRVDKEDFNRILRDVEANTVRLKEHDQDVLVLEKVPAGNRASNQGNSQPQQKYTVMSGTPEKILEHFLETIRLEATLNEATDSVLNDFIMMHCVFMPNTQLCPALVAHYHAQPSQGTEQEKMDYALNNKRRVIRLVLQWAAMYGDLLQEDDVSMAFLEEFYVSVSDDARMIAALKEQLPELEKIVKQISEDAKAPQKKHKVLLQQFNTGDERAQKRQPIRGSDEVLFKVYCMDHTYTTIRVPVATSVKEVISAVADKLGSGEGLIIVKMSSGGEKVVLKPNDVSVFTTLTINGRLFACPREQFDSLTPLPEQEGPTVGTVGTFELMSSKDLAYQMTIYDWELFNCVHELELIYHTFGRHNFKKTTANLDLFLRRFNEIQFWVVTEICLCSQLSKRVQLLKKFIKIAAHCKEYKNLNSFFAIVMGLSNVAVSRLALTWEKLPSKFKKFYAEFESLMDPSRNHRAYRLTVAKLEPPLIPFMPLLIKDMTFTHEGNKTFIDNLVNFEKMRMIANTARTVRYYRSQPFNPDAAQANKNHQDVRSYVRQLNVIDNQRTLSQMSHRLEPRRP
Sequence of Cytochrome P450 3A4 (Homo sapiens) (P08684 whole entry, looked up): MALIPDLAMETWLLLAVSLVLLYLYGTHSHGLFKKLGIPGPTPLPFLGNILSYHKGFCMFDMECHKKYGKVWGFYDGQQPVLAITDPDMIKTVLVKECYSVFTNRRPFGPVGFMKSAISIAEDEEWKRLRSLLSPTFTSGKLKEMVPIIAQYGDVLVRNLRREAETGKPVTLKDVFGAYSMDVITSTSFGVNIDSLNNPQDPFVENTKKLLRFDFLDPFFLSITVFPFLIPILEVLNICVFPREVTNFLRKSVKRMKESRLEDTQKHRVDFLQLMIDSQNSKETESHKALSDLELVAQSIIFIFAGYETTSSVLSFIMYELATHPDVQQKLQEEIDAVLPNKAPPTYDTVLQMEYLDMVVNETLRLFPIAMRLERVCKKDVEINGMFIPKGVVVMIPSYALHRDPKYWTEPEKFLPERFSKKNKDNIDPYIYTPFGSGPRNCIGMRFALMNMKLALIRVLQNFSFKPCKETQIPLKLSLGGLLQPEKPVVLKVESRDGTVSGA
Sequence of DNA polymerase iota (Homo sapiens) (Q9UNA4 whole entry, looked up): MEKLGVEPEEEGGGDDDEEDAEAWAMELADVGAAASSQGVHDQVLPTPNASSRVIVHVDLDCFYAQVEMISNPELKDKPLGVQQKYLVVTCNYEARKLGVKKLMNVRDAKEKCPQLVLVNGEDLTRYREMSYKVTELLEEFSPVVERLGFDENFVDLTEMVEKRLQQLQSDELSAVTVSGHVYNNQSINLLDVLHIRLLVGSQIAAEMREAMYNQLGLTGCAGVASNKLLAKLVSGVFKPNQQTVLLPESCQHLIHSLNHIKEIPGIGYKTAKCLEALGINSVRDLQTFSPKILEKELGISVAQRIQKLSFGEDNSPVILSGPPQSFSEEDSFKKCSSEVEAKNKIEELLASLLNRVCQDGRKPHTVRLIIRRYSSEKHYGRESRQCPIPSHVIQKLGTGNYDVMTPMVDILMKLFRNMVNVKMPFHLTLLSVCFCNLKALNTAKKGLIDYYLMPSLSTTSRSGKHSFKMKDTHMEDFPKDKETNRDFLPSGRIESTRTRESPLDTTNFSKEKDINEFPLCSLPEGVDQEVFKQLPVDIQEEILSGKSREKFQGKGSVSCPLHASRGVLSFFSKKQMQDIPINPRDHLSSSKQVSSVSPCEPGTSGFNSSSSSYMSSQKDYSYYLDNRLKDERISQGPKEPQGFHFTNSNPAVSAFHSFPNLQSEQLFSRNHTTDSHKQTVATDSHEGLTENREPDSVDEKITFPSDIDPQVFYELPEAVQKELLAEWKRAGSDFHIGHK
Sequence of DNA polymerase kappa (Homo sapiens) (Q9UBT6 whole entry, looked up): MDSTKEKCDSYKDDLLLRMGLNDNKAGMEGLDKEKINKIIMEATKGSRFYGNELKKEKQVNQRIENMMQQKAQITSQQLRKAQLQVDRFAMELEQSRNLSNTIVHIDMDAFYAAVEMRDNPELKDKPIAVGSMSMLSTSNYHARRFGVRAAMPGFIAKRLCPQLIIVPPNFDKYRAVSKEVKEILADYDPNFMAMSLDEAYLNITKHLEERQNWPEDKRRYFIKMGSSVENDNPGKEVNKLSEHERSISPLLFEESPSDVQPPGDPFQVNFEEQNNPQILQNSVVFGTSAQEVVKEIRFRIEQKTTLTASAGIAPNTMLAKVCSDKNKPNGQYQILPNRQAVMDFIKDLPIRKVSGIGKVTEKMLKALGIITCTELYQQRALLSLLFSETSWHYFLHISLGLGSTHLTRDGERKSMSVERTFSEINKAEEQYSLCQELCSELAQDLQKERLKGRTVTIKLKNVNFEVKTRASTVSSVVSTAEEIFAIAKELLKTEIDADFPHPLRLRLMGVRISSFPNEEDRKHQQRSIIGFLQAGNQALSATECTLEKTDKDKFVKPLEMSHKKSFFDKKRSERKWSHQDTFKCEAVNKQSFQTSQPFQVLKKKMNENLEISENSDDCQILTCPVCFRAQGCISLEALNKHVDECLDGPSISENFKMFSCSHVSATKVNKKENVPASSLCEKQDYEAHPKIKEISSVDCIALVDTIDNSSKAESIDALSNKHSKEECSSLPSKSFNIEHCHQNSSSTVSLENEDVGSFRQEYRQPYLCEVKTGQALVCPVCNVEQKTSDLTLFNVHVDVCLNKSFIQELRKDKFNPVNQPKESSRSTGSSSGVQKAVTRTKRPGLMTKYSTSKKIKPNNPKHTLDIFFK
Sequence of Phosphoglycerate kinase, glycosomal (Trypanosoma brucei brucei) (P07378 whole entry, looked up): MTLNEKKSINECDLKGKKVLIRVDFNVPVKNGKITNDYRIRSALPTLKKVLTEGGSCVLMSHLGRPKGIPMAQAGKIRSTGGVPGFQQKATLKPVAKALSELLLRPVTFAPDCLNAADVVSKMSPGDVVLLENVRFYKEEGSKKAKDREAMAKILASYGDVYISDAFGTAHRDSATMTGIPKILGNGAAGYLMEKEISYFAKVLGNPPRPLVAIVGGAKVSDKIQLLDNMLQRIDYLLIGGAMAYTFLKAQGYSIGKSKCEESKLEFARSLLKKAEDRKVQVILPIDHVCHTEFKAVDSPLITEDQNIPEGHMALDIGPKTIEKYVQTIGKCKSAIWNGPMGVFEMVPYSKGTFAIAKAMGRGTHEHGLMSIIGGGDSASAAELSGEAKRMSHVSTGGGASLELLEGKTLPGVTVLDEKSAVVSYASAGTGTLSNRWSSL
Sequence of Tumor susceptibility gene 101 protein (Homo sapiens) (Q99816 whole entry, looked up, the tested form may be a part): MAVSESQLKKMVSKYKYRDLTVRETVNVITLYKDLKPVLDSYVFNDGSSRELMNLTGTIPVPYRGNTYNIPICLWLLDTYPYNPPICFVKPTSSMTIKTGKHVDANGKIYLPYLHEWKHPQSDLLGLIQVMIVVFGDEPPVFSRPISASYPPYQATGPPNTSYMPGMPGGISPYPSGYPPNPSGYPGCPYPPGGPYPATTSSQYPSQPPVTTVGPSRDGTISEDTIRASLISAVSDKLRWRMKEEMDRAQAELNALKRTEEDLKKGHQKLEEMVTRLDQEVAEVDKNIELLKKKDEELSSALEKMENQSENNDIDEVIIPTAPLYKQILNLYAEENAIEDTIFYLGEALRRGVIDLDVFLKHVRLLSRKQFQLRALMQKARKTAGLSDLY

COc1cc(/C=C(\C#N)c2nc3ccccc3s2)cc([N+](=O)[O-])c1O
inactive: Potency [2] | Potency [3] | Potency [4] | Potency [5]
active: Potency [1] 16.9 µM

O=C(CCCN1C(=O)/C(=C/c2ccccc2)SC1=S)Nc1ccccc1O
inactive: Potency [1] | Potency [2] | Potency [3] | Potency [4] | Potency [5]

COc1ccc(C(=O)c2ccc(Cl)cc2)c(OC)c1OC
inactive: Potency [1] | Potency [2] | activation [3] 6.47% [at 17.1 µM, percent relative to cAMP agonist control] | activity change, negative = inhibition [4] -1.07% [at 30.8 µM] | activation [5] 6.99% [at 30.8 µM]

Cc1cccc(C)c1OCC(=O)Nc1ccccc1N1CCCCC1
inactive: Potency [1] | Potency [2] | Potency [3] | Potency [4] | Potency [5]

O=C(N/N=C/c1cc(Cl)c(O)c(Cl)c1)c1cc2c(ccc3ccccc32)o1
inactive: Potency [2] | Potency [3] | Potency [4] | Potency [5]
active: Potency [1] 60.1 µM

CCCc1cc(=O)oc2cc(C)cc(OCC(=O)N[C@@H](CSCc3ccccc3)C(=O)O)c12
inactive: Potency [1] | Potency [2] | Potency [3] | Potency [4] | Potency [5]

O=c1ccc(-c2ccccc2)nn1Cc1ccc(Cl)cc1
inactive: Potency [1] | Potency [2] | Potency [3] | Potency [4] | Potency [5]

C[C@@H]1CN([C@@H](C)CO)C(=O)Cc2cc(NC(=O)C3CCCCC3)ccc2O[C@H]1CN(C)S(=O)(=O)c1ccccc1
inactive: Potency [1] | Potency [2] | Potency [3] | Potency [5]

Cc1cc(C(=O)N/N=C/c2ccc(O)c([N+](=O)[O-])c2)c(C)n1-c1ccc(F)cc1
inactive: Potency [2] | Potency [3] | Potency [4] | Potency [5]
active: Potency [1] 42.6 µM

Cc1nc(N(C)C)c2sc(=S)n(Cc3ccccc3)c2n1
inactive: Potency [1] | Potency [2] | activation [3] 11.2% [at 17.1 µM, percent relative to cAMP agonist control] | activity change, negative = inhibition [4] -16.2% [at 30.8 µM] | activation [5] 9.98% [at 30.8 µM]

O=c1ccc2c(-c3ccccc3S(=O)(=O)O)c3ccc(O)c(O)c3oc-2c1O
active: Potency [6] 0.366 µM | Potency [7] 0.597 µM | Potency [8] 0.541 µM | Potency [9] 1.06 µM | Potency [10] 0.136 µM | Potency [1] 7.94 µM
inactive: Potency [2] | activation [3] -12% [at 17.1 µM, percent relative to cAMP agonist control] | activity change, negative = inhibition [4] -28.7% [at 30.8 µM] | activation [5] -15.5% [at 30.8 µM]

O=C1ON=C(c2ccccc2)/C1=C/c1ccc(-c2ccccc2[N+](=O)[O-])o1
inactive: Potency [2] | Potency [3] | Potency [4]
active: Potency [11] 4.47 µM | Potency [1] 37.9 µM

COc1ccc2c(c1)CCC1(C)CC(=O)C(Br)=C21 (stereo not drawn)
inactive: Potency [1] | Potency [2] | Potency [3] | Potency [5]

Oc1[nH]c2ccc(Br)cc2c1N=Nc1ccc(F)cc1
inactive: Potency [2] | Potency [3] | Potency [5]
active: Potency [12] 10.3 µM | Potency [1] 84.9 µM | Potency [4] 70.8 µM

COC(=O)/N=C(/Cc1ccc(OC)cc1)c1ccc(OC)cc1
inactive: Potency [1] | Potency [2] | Potency [3] | Potency [5]

O=C(CN1CCCCCC1)Nc1ccccc1Oc1ccccc1
inactive: Potency [1] | Potency [2] | Potency [3] | Potency [4] | Potency [5]

CC(C)Cn1c(N)c(C(=O)COC(=O)c2cc(-c3ccco3)nc3ccccc23)c(=O)n(C)c1=O
active: Potency [13] 15.8 µM | Potency [1] 30.1 µM
inactive: outcome [14] | Potency [2] | Potency [3] | Potency [4] | Potency [5]

O=C(O)CN1C(=O)/C(=C\c2cc(Br)ccc2OCc2ccccc2Cl)SC1=S
inactive: Potency [2] | Potency [3] | Potency [5]
active: Potency [1] 33.8 µM

CC1(C)c2ccccc2N(CC(N)=O)C12C=Cc1ccccc1O2 (stereo not drawn)
inactive: Potency [1] | Potency [2] | activation [3] -0.49% [at 17.1 µM, percent relative to cAMP agonist control] | activity change, negative = inhibition [4] 6.74% [at 30.8 µM] | activation [5] 10.1% [at 30.8 µM]

O=C(C1CC1)N1c2ccccc2Sc2ccccc21
inactive: Potency [1] | Potency [2] | Potency [3] | Potency [4] | Potency [5]

O=C1C=C(c2ccccc2)C(c2ccccc2)C1 (stereo not drawn)
inactive: Potency [1] | Potency [2] | Potency [3] | Potency [5]

O=C(N/N=C/c1ccccc1O)c1ccc2c(c1)OCO2
inactive: Potency [1] | Potency [2] | Potency [3] | Potency [4] | Potency [5]

COc1ccccc1Oc1ncnc2c1oc1ccccc12
inactive: Potency [1] | Potency [2] | activation [3] -4.43% [at 17.1 µM, percent relative to cAMP agonist control] | activity change, negative = inhibition [4] 7.03% [at 30.8 µM] | activation [5] 5.04% [at 30.8 µM]

Cc1cc(C)c(S(=O)(=O)c2ccccc2C)c(SCC(C)C)n1
inactive: Potency [1] | Potency [2] | activation [3] 10.6% [at 17.1 µM, percent relative to cAMP agonist control] | activity change, negative = inhibition [4] -9.64% [at 30.8 µM] | activation [5] -2.44% [at 30.8 µM]
